# Data published in publication PMC11062922 (Nature Chemical Biology, 2023).
# Like-named read-outs stand apart in the source and are kept apart here.
# What was measured:
# Design in all cases: species or system human, MV4-11 + K-562 + COLO205 + SK-N-BE2 + OVCAR-8
# PRKDC = settings: read-out: apparent Kd; compound concentrations:100 nM and 1000 nM (sheet 'Samples'); n = 1
# T10 = system: T1, T10; settings: read-out: apparent Kd; compound concentrations:100 nM and 1000 nM (sheet 'Samples'); n = 1
# T1 construct: gene NAT10
# AGK = settings: read-out: apparent Kd, n = 1
# MAPK7 = settings: read-out: apparent Kd, compound concentrations: 100 nM and 1000 nM (sheet 'Samples'), n = 1
# NEK3 = settings: read-out: apparent Kd, compound concentrations: 100 nM and 1000 nM (sheet 'Samples'), n = 1
# PKN2 = settings: read-out: apparent Kd, n = 1
# WEE1 = settings: read-out: apparent Kd, n = 1
# FECH = settings: read-out: apparent Kd, n = 1
# SPR = settings: read-out: apparent Kd, compound concentrations: 100 nM and 1000 nM (sheet 'Samples'), n = 1
# RAB5C = settings: read-out: apparent Kd; compound concentrations:100 nM and 1000 nM (sheet 'Samples'); n = 1
# PIM1 = settings: read-out: apparent Kd, compound concentrations: 100 nM and 1000 nM (sheet 'Samples'), n = 1
# STK11 = settings: read-out: apparent Kd, n = 1
# MET = settings: read-out: apparent Kd, n = 1
# ADK = settings: read-out: apparent Kd, n = 1
# CDK9 = settings: read-out: apparent Kd; compound concentrations:100 nM and 1000 nM (sheet 'Samples'); n = 1
# PLK1 = settings: read-out: apparent Kd, n = 1
# PRKD1 = settings: read-out: apparent Kd, n = 1
# ACLY = settings: read-out: apparent Kd, compound concentrations: 100 nM and 1000 nM (sheet 'Samples'), n = 1
# CAMK2B = settings: read-out: apparent Kd, n = 1
# TTK = settings: read-out: apparent Kd, compound concentrations: 100 nM and 1000 nM (sheet 'Samples'), n = 1
# [1] = compound concentrations:100 nM and 1000 nM (sheet 'Samples')
structure (smiles),measurement,setting,value
Cc1cccc(-c2cc(-c3c[nH]nc3-c3ccccn3)ccn2)c1 [GW679395X],potency estimated from few doses,PRKDC,1.13 µM
same,potency estimated from few doses,T10,1.94 µM
Cl.Cl.Cl.c1ccc(Oc2ccc(Nc3ccnc4cc(-c5ccc(CN6CCNCC6)o5)ccc34)cc2)nc1.c1ccc(Oc2ccc(Nc3ccnc4cc(-c5ccc(CN6CCNCC6)o5)ccc34)cc2)nc1 [GW567142A],potency estimated from few doses,"AGK; compound concentrations: 100 nM and 1000 nM (sheet 'Samples'), CATDS: 1.95822774177494E-2",1.23 µM
same,potency estimated from few doses,MAPK7; CATDS: 1.6423654132294602E-2,2.37 µM
same,potency estimated from few doses,NEK3; CATDS: 1.7301178546407801E-2,1.91 µM
same,potency estimated from few doses,"PKN2; compound concentrations: 100 nM and 1000 nM (sheet 'Samples'), CATDS: 1.6443566928173701E-2",2.35 µM
CCN(CC)CCOc1ccc(Nc2ncc3cc(-c4c(Cl)cccc4Cl)c(=O)n(C)c3n2)cc1 [SB-601273],potency estimated from few doses,WEE1; [1],0.171 µM
CN1C(=O)c2ccccc2N(C)c2nc(Nc3cnn(C4CCNCC4)c3)ncc21 [XMD-17-51],potency estimated from few doses,MAPK7; CATDS: 3.6148838376291702E-2,0.101 µM
O=C1N=C(NCCc2cccc(Cl)c2)S/C1=C\c1ccc2ncccc2c1 [RO4509201-000],potency estimated from few doses,"FECH; compound concentrations: 100 nM and 1000 nM (sheet 'Samples'), CATDS: 5.2952837559238602E-2",2.08 µM
Cc1ccc(O)cc1Nc1ccnc2cc(-c3ccccn3)ccc12.Cl [GW440139A],potency estimated from few doses,SPR; CATDS: 2.8512814896169001E-2,0.683 µM
CCn1cc(-c2ccnc3[nH]c(-c4cccc(CN(C)C)c4)cc23)c(-c2ccc(NC(=O)N(C)C)cc2)n1 [GSK1070916],potency estimated from few doses,RAB5C,1.43 µM
COc1cc(Nc2ccnc3cc(-c4ccncc4)ccc23)cc(OC)c1OC.Cl [GW494610A],potency estimated from few doses,"FECH; compound concentrations: 100 nM and 1000 nM (sheet 'Samples'), CATDS: 2.4367792327904599E-2",1.07 µM
COc1ccc(Nc2nccc(N3CCC(NC(=O)Nc4ccc5c(c4)OCO5)C3)n2)cc1 (centres unmarked) [GSK1379745A],potency estimated from few doses,PIM1; CATDS: 4.3475641275587597E-2,1.26 µM
NC(=O)c1cccc(Nc2nccc(Nc3cccc4[nH]ncc34)n2)c1 [GW782612X],potency estimated from few doses,"STK11; compound concentrations: 100 nM and 1000 nM (sheet 'Samples'), CATDS: 6.0653418391634698E-2",0.342 µM
CS(=O)(=O)Cc1ccc(Nc2nccc(-c3c(-c4cccc(NC(=O)C5CCCCC5)c4)nn4ncccc34)n2)cc1 [GSK350559A],potency estimated from few doses,MET; [1],1.78 µM
CNC(=O)c1ccccc1Nc1nc(Nc2cccc(CS(C)(=O)=O)c2)ncc1C.O=CO [GSK1520489A],potency estimated from few doses,"MET; compound concentrations: 100 nM and 1000 nM (sheet 'Samples'), CATDS: 7.7828561887260297E-2",0.0122 µM
same,potency estimated from few doses,SPR; CATDS: 1.1311991214782401E-2,0.749 µM
same,potency estimated from few doses,"WEE1; compound concentrations: 100 nM and 1000 nM (sheet 'Samples'), CATDS: 2.0722471674581099E-2",0.127 µM
CN1CCN(Cc2ccc(NC(=O)Nc3ccc(N(C)c4ccnc(Nc5ccc(CS(C)(=O)=O)cc5)n4)cc3)cc2)CC1.Cl [GW827654A],potency estimated from few doses,"MET; compound concentrations: 100 nM and 1000 nM (sheet 'Samples'), CATDS: 3.7030406739302302E-2",1.38 µM
CC(=O)c1c(-c2ccncc2)[nH]c(-c2ccncc2)c1C [GW493036X],potency estimated from few doses,ADK; [1],1.76 µM
same,potency estimated from few doses,CDK9,0.154 µM
same,potency estimated from few doses,RAB5C,1.6 µM
COc1cccc(-c2c[nH]c3c(N/N=C/c4ccncc4)ncnc23)c1 [GW814408X],potency estimated from few doses,STK11; [1],1.9 µM
COc1cc2ncn(-c3cc(OCc4ccncc4)c(C(N)=O)s3)c2cc1OC [GSK336313A],potency estimated from few doses,FECH; [1],2.25 µM
same,potency estimated from few doses,PLK1; [1],0.686 µM
Fc1ccc(-c2c(-c3ccncc3)[nH]c3nccnc23)cc1 [RO1155697-000],potency estimated from few doses,AGK; [1],1.64 µM
COc1cc2ncn(-c3cc(OCc4cccs4)c(C(N)=O)s3)c2cc1OC [GSK312948A],potency estimated from few doses,ADK; [1],0.863 µM
same,potency estimated from few doses,RAB5C,1.45 µM
Nc1nc(N)c2nc(-c3ccccc3)[nH]c2n1 [SKF-12778],potency estimated from few doses,PRKDC,0.716 µM
same,potency estimated from few doses,STK11; [1],1.74 µM
same,potency estimated from few doses,T10,1.13 µM
CC(C)c1nc(-c2ccc(F)c(NS(=O)(=O)c3c(F)cccc3F)c2)c(-c2ccnc(Nc3ccc(N4CCOCC4)nc3)n2)s1 [GSK1804250A],potency estimated from few doses,PRKD1; [1],1.14 µM
N#Cc1cccc(Nc2nccc(-c3cnn4ncccc34)n2)c1 [GW778894X],potency estimated from few doses,CDK9,0.00372 µM
CC(=O)N1CCN(c2ccc(Nc3nccc(-c4sc(C(C)C)nc4-c4cccc(NS(=O)(=O)c5cccc(Cl)c5)c4)n3)cn2)CC1 [GSK1660437A],potency estimated from few doses,ACLY; CATDS: 3.7699367281675798E-2,1.77 µM
O=S(=O)(CCOCc1ccc(-c2ccc3ncnc(Nc4ccc(OCc5cccc(F)c5)c(Cl)c4)c3c2)o1)c1ccccc1 [GW615311X],potency estimated from few doses,NEK3; CATDS: 2.1900299581920201E-2,2.46 µM
same,potency estimated from few doses,PIM1; CATDS: 3.06146278904708E-2,1.12 µM
Nc1c(C(=O)c2ccccc2)cnn1-c1ccc(F)cc1 [RO1151246-000],potency estimated from few doses,PKN2; [1],1.91 µM
COc1cccc(C2=C(c3cn(C)c4c(C)cccc34)C(=O)NC2=O)c1 [RO3301012-000],potency estimated from few doses,"CAMK2B; compound concentrations: 100 nM and 1000 nM (sheet 'Samples'), CATDS: 0.15582522082394101",0.642 µM
COc1cc2ncn(-c3cc(OCc4sccc4Cl)c(C(N)=O)s3)c2cc1OC [GSK448459A],potency estimated from few doses,PLK1; [1],0.0812 µM
O=C1NC(=O)C(c2cccc(Cl)c2)=C1Nc1ccc(O)c(Cl)c1 [SB-409514],potency estimated from few doses,ACLY; CATDS: 0.38429140901440101,1 µM
Cc1ccc(NC(=O)Nc2ccccc2)cc1-c1ccc(C(=O)Nc2ccncc2)cc1 [GSK1398471A],potency estimated from few doses,"PRKD1; compound concentrations: 100 nM and 1000 nM (sheet 'Samples'), CATDS: 0.105821439316495",1.68 µM
Cn1cc(C2=C(c3cccc([N+](=O)[O-])c3)C(=O)NC2=O)c2ccccc21 [RO0317474-000],potency estimated from few doses,"CAMK2B; compound concentrations: 100 nM and 1000 nM (sheet 'Samples'), CATDS: 0.20512519327704001",0.717 µM
COc1ccc(Nc2nccc(N3CCC(NC(=O)Nc4cccc(OC)c4)C3)n2)cc1 (centres unmarked) [GSK1379742A],potency estimated from few doses,"ADK; compound concentrations: 100 nM and 1000 nM (sheet 'Samples'), CATDS: 0.15674492121070999",1.07 µM
NC(=O)c1sc(-n2cnc3ccc(C(F)(F)F)cc32)cc1OCc1ccccc1Br [GW853606X],potency estimated from few doses,"PLK1; compound concentrations: 100 nM and 1000 nM (sheet 'Samples'), CATDS: 0.32728933930944998",1.02 µM
COc1cc(F)c(F)c(F)c1C(=O)c1cnc(NC2CCN(S(C)(=O)=O)CC2)nc1N [RO4600703-000],potency estimated from few doses,CDK9,0.349 µM
COc1ccc(C2=C(c3cn(C)c4ccccc34)C(=O)NC2=O)cc1OC [RO3206363-000],potency estimated from few doses,"PRKD1; compound concentrations: 100 nM and 1000 nM (sheet 'Samples'), CATDS: 5.5883212244700199E-2",0.347 µM
COc1cc(N2CCN(C(C)C)CC2)ccc1Nc1nc(Nc2cccc(F)c2C(=O)O)c2cc[nH]c2n1 [GSK1819799A],potency estimated from few doses,ACLY; CATDS: 4.2702759645578299E-2,2 µM
same,potency estimated from few doses,PIM1; CATDS: 4.9008652633002601E-2,1.33 µM
same,potency estimated from few doses,SPR; CATDS: 4.2652137830011101E-2,2 µM
same,potency estimated from few doses,TTK; CATDS: 6.5910432506735395E-2,0.662 µM
COc1ccc(-c2nn3ncccc3c2-c2ccnc(Nc3ccc4c(c3)OCCO4)n2)cc1 [GW827106X],potency estimated from few doses,TTK; CATDS: 4.8165403785390797E-2,1.63 µM
Fc1cccc(COc2ccc(Nc3ncncc3C#Cc3ccccc3)cc2Cl)c1 [GW651576X],potency estimated from few doses,TTK; CATDS: 4.4346947520248398E-2,2.37 µM
Cl.Oc1ccc2ncnc(Nc3ccc(OCc4ccccc4)cc3)c2c1 [GI262866A],potency estimated from few doses,CAMK2B; [1],0.391 µM
